{"source": "PubChem BioAssay AID1508607", "about": "(The Scripps Research Institute Molecular Screening Center, 2020)", "note": "In all, about 2,300 compounds went through this assay and about 20 (0.9%) were called active. The sample as a whole holds a higher share of actives than the screen did. A number with no mark means an inactive call.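 Rule for the calls: active = mean percent activation across replicates above the counterscreen hit cutoff of 9.17%; inactive = the rest.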", "data": [{"biological_target": "Glucose-dependent insulinotropic receptor (Homo sapiens) (UniProt Q8TDV5)", "sequence (Q8TDV5 whole entry, looked up)": "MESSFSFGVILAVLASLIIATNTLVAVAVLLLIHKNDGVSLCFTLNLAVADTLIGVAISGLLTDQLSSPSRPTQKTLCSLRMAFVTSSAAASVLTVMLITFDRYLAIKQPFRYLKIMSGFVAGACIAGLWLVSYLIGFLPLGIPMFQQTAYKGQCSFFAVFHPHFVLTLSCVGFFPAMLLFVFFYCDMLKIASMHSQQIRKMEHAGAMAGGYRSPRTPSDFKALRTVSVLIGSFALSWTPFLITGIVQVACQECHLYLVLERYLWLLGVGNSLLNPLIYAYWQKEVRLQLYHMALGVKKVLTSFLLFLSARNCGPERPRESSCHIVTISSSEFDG", "assay": "GPR119 activators in beta-arrestin cells, confirmation, counter-screen for GPR151 activator project, cell-based, PathHunter beta-arrestin, luminescence, set 2 (AID 1508607);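 note: 0% = median of sample wells and 100% = wells given EA reagent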", "details": "90 min, at 11.2 µM, active compounds read high", "values": [{"smiles": "COc1ccc(CCn2c(-c3ccc(Cl)cc3)csc2=Nc2ccc(F)cc2)cc1OC", "activation": "0.18%"}, {"smiles": "Cc1cccc(N2CCN(C(=O)c3ccc(S(=O)(=O)c4ccc(F)cc4)c([N+](=O)[O-])c3)C(C)C2)c1", "note": "(stereo not drawn)", "activation": "14.7% (active)"}, {"smiles": "Nc1ccc(C(=O)NCC2COc3ccccc3O2)cc1[N+](=O)[O-]", "note": "(stereo not drawn)", "activation": "6.14%"}, {"smiles": "Clc1nc(NCc2ccccc2)c2ncn(-c3ccccc3)c2n1", "activation": "-3.84%"}, {"smiles": "COc1ccc(N(C(=O)C(C)Oc2ccccc2)C2C=CS(=O)(=O)C2)c(OC)c1", "note": "(stereo not drawn)", "activation": "-0.94%"}, {"smiles": "Cc1ccc(S(=O)(=O)N2CCCC2CNC(=O)C(=O)NC2CCCC2)cc1", "note": "(stereo not drawn)", "activation": "-1.44%"}, {"smiles": "COCCCNC(=O)/C(=C\\c1ccco1)NC(=O)c1ccc(C)cc1", "activation": "-2.09%"}, {"smiles": "COc1cc(/C=C2/C(=N)N3OC(C)=CC3=NC2=O)ccc1OCCOc1ccc(C)cc1", "activation": "2.89%"}, {"smiles": "O=C(CCCn1c(=O)[nH]c2ccccc2c1=O)NC1CCCC1", "activation": "-1.75%"}, {"smiles": "Cc1cc2oc3c(c(=O)c2cc1C)C(c1ccc(O)cc1)N(CCCN1CCOCC1)C3=O", "note": "(stereo not drawn)", "activation": "2.08%"}, {"smiles": "COc1ccc(C2C(C(=O)OCCc3ccccc3)=C(C)NC3=C2C(=O)CCC3)cc1O", "note": "(stereo not drawn)", "activation": "3.23%"}, {"smiles": "CCOC(=O)C1CCCN(c2c(Nc3cccc(C)c3)c(=O)c2=O)C1", "note": "(stereo not drawn)", "activation": "-2.19%"}, {"smiles": "CC1CCN(Cc2nnnn2CC(=O)NCC2CCCO2)CC1", "note": "(stereo not drawn)", "activation": "4.51%"}, {"smiles": "CC(C)OCCCNC(=O)CN(c1ccc(OCc2ccccc2)cc1)S(C)(=O)=O", "activation": "-1.63%"}, {"smiles": "O=S(=O)(NCCC12CC3CC(CC(C3)C1)C2)c1cccc2nsnc12", "activation": "0.9%"}, {"smiles": "O=C(NCCCN1CCOCC1)/C(=C/c1ccc(-c2cccc(C(F)(F)F)c2)o1)NC(=O)c1ccc(Cl)cc1", "activation": "9.32% (active)"}, {"smiles": "COc1ccc(N2CCN(c3ncnc4sc(C(=O)N5CCC(C(N)=O)(N6CCCCC6)CC5)c(C)c34)CC2)cc1", "activation": "0.57%"}, {"smiles": "COc1ccc(OC)c(-n2c(O)c(/C=C3\\C=CC=N3)c(=O)[nH]c2=O)c1", "activation": "1.81%"}, {"smiles": "CCOc1ccc(S(=O)(=O)N(CC(=O)NCCSc2ccccc2)c2ccccc2)cc1", "activation": "-2.47%"}, {"smiles": "O=C(NCCSCc1ccccc1)c1ccc[nH]c1=S", "activation": "2.53%"}, {"smiles": "CCOc1cc(/C=C2/C(=N)N3OC(C)=CC3=NC2=O)ccc1OCc1ccc2c(c1)OCO2", "activation": "2.7%"}, {"smiles": "COc1ccc(NS(=O)(=O)c2ccc(NC(=S)NC(C)=O)cc2)cc1", "activation": "3.81%"}, {"smiles": "Nc1ncc(Br)cc1S(=O)(=O)Nc1cc(F)ccc1F", "activation": "-0.83%"}, {"smiles": "N#C/C(=C/c1cc(Cl)ccc1Cl)c1nc2ccccc2c(=O)[nH]1", "activation": "-3.12%"}, {"smiles": "Cc1ccc(-n2nc3c(c2NC(=O)C2(c4ccc(Cl)cc4)CCCC2)CSC3)cc1", "activation": "3.08%"}, {"smiles": "COc1ccccc1C(=O)COC(=O)C1(C)CC1(Cl)Cl", "note": "(stereo not drawn)", "activation": "5.89%"}, {"smiles": "Cc1cccc(NC(=O)c2c(-c3ccccc3Cl)noc2C)c1C", "activation": "0.14%"}, {"smiles": "COc1ccc(CCNc2cc(C)nc(Nc3ccc(-n4ccnc4)cc3)n2)cc1", "activation": "6.54%"}, {"smiles": "C=CCOC(=O)c1[nH]c2c(c1C)C(=O)C(C(=O)OC)C(C)C2", "note": "(stereo not drawn)", "activation": "2.72%"}, {"smiles": "COc1ccc(-c2noc(CC(=O)NCCN3CCOCC3)n2)cc1", "activation": "0.07%"}, {"smiles": "CCc1c(C)sc(NC(NC(=O)C(C)C)(C(F)(F)F)C(F)(F)F)c1C#N", "activation": "-0.12%"}, {"smiles": "CCSc1nnc(CSc2ncccn2)n1-c1ccccc1", "activation": "-3.02%"}, {"smiles": "CCCCNC(=O)c1ccc(C)c(N2CCCC2=O)c1", "activation": "0.14%"}, {"smiles": "COc1cc2[nH]c(=O)n(CCC(=O)N3CCC(N4CCCCC4)CC3)c(=O)c2cc1OC", "activation": "-2.11%"}, {"smiles": "Cc1ccc2c(c1)c(=O)c1ccccc1n2CC(=O)Nc1cccc(Cl)c1C", "activation": "-2.08%"}, {"smiles": "Cc1ccc(/C=N/NC(=O)c2ccc(O)cc2O)cc1", "activation": "-2.17%"}, {"smiles": "CCOC(=O)c1nc(NCc2ccccc2)c2ccccc2n1", "activation": "2.75%"}, {"smiles": "CC(C)CC(=O)NCC1CCC2(CCN(Cc3ccccc3F)CC2)O1", "note": "(stereo not drawn)", "activation": "2.66%"}, {"smiles": "CCc1nnc(NC(=O)CSc2nc3cccnc3n2Cc2ccccc2)s1", "activation": "0.71%"}, {"smiles": "Cc1c(C(=O)NCCC2CCCN2C)sc2ncnc(NCc3ccco3)c12", "note": "(stereo not drawn)", "activation": "3.32%"}, {"smiles": "CCOc1ccccc1CNCc1c(C(=O)O)c(C)n(Cc2cccc(Cl)c2)c1C", "activation": "-3.17%"}, {"smiles": "CC1CC(C)CN(C(=O)Cn2cc(C=O)c3ccccc32)C1", "note": "(stereo not drawn)", "activation": "0.05%"}, {"smiles": "COC(=O)CN1C(=O)S/C(=C/c2ccco2)C1=O", "activation": "3.06%"}, {"smiles": "COc1cc(Nc2ccnc(Nc3ccc(N4CCOCC4)cc3)n2)cc(OC)c1OC", "activation": "7.31%"}, {"smiles": "O=C(COc1ccc(Cl)cc1Cl)Nc1c2c(nn1-c1ccc(F)cc1)CSC2", "activation": "3.41%"}, {"smiles": "CCn1c(=O)c2cc(C(=O)Nc3ccsc3C(=O)OC)sc2c2ccccc21", "activation": "-1.75%"}, {"smiles": "COc1ccc(-n2ncc3c(Nc4cc(OC)ccc4OC)ncnc32)cc1", "activation": "4.1%"}, {"smiles": "Cc1cc(Nc2ccc(N3CCOCC3)cc2)nc(Nc2ccc(-n3ccnc3)cc2)n1", "activation": "3.07%"}, {"smiles": "CCn1cnc2sc(C(=O)Nc3ccc(Cl)c(Cl)c3)c(C)c2c1=O", "activation": "0.88%"}, {"smiles": "CC(=O)c1c(C)oc2c1c1c(c3ccccc32)OCN(C2CCCC2)C1", "activation": "2.76%"}, {"smiles": "CCC(Sc1nc(NC2CCCCC2)c2ccccc2n1)C(=O)Nc1ccc2c(c1)OCO2", "note": "(stereo not drawn)", "activation": "0.68%"}, {"smiles": "CCN1CCC(N(Cc2ccc(F)cc2)C(=O)Nc2ccccc2F)CC1", "activation": "-1.27%"}, {"smiles": "COc1cc(/C=C/C(=O)c2ccc(F)cc2)cc(OC)c1OC", "activation": "0.62%"}, {"smiles": "CCOc1ccccc1NC(=S)N(CCOC)C(C)c1ccccn1", "note": "(stereo not drawn)", "activation": "-1.68%"}, {"smiles": "CC(C)c1ccc(Cn2ccc3c4c(N)nc(NC5CC5)nc4ccc32)cc1", "activation": "51.2% (active)"}, {"smiles": "COc1ccc(-c2nnc3sc(NC(=O)C(C)C)nn23)cc1", "activation": "-0.23%"}, {"smiles": "O=[N+]([O-])c1c(Cl)cc(O)c2c1C1C=CCC1C(c1ccc(Cl)cc1Cl)N2", "note": "(stereo not drawn)", "activation": "5.29%"}, {"smiles": "CCc1nnc2c3c4c(sc3nc(CC)n12)CCCC4", "activation": "-1.48%"}]}]}
